Assay results: PubChem BioAssay
The source made the active and inactive calls.

Assays:
[1] = small molecules captured by biotinylated probe aFSTL3 – biochemical, small-molecule microarray, fluorescence 635/667, stem cell growth factor project, primary screen (AID 1064); conditions: higher = more signal;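 note: measures binding of the biotinylated anti-FSTL3 antibody to printed compounds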
[2] = binders from COS7 lysate, DM2A8 probe, primary screen, torsin A project, cell lysate, small-molecule microarray, fluorescence 635/667 (AID 1065); conditions: higher = more signal, COS7 lysate expressing mutant human TOR1A
[3] = small molecules captured by biotinylated probe aFGF2 – biochemical, small-molecule microarray, fluorescence 635/667, stem cell growth factor project, primary screen (AID 1067); conditions: higher = more signal;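 note: measures binding of biotinylated aFGF2 protein to printed compounds on slides; z-score merges feature fluorescence and signal-to-noise across triplicate slides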
[4] = small molecules captured by biotinylated probe aFGF10 – biochemical, small-molecule microarray, fluorescence 635/667, stem cell growth factor project, primary screen (AID 1071); conditions: higher = more signal;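 note: score merges 667 nm spot intensity and signal to noise from triplicate slides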
[5] = target: Neurogenic locus notch homolog protein 2 (Homo sapiens) (UniProt Q04721); assay: small molecules binding Notch2 protein – biochemical, small-molecule microarray, 635 nm fluorescence, stem cell growth factors, primary screen (AID 1073); conditions: higher = more signal
Chain of Neurogenic locus notch homolog protein 2 (Homo sapiens) (Q04721 whole entry, looked up, canonical isoform): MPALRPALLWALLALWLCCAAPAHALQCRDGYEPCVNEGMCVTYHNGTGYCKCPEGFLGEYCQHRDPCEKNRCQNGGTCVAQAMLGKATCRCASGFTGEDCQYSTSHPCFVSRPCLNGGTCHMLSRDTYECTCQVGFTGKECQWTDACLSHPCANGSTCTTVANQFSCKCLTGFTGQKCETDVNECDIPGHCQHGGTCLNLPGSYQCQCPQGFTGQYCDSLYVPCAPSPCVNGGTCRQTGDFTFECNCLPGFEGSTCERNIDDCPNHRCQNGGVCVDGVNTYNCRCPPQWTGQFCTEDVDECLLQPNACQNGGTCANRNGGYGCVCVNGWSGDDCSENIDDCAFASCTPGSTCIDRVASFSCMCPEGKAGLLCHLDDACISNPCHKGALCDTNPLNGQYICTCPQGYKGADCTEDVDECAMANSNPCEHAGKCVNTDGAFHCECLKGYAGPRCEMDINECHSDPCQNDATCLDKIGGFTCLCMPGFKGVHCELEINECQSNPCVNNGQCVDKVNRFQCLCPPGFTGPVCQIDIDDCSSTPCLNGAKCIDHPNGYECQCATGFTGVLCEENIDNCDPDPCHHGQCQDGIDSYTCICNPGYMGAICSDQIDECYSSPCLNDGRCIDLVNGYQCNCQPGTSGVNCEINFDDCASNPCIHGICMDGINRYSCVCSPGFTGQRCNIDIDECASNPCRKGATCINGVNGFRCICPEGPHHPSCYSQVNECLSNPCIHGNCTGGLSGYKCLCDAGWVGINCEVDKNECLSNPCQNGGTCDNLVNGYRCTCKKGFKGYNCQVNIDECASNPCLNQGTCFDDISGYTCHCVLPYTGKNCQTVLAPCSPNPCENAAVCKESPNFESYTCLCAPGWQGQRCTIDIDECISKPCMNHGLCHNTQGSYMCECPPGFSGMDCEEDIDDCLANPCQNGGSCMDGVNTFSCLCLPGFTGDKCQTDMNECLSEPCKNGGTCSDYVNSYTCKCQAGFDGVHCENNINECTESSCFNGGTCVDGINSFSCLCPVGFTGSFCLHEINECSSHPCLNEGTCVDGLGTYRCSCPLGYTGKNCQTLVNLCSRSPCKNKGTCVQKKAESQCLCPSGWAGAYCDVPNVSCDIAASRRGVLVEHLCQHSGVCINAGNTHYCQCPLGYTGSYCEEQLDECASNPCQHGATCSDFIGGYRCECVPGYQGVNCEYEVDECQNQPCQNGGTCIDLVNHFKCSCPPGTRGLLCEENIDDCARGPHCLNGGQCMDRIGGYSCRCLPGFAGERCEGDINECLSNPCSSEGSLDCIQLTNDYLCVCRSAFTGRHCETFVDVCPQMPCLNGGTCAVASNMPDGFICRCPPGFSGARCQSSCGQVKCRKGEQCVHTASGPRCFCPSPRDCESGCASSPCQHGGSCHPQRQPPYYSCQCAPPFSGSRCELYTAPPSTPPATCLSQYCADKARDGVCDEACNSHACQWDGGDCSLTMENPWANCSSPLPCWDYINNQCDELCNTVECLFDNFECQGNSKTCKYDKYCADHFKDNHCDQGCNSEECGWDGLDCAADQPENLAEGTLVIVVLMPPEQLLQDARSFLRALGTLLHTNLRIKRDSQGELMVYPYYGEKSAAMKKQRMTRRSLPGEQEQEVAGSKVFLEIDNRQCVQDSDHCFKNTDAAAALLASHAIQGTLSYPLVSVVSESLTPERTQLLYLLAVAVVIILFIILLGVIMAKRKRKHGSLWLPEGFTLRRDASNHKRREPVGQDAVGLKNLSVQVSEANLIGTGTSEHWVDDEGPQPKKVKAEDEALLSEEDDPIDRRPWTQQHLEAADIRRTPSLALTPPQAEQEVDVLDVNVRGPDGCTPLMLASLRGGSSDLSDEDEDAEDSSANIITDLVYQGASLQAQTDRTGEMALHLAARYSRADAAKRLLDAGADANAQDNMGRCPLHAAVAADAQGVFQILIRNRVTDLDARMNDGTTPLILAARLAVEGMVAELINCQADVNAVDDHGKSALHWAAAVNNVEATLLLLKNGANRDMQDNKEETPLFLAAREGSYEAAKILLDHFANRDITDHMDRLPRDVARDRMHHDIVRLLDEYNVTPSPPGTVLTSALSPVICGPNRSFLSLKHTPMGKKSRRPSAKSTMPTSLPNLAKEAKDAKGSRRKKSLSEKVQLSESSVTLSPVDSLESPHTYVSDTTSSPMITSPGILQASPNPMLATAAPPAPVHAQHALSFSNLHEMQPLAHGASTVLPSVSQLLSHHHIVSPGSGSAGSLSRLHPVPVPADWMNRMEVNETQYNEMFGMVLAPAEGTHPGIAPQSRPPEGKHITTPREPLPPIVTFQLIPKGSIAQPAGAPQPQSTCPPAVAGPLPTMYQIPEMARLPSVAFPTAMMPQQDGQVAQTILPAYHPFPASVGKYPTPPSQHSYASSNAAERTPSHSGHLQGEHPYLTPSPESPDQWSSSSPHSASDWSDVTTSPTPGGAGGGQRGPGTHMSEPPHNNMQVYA

[6] = target: Pro-neuregulin-1, membrane-bound isoform (Homo sapiens) (UniProt Q02297); assay: small molecules binding neuregulin-1 protein – biochemical, small-molecule microarray, fluorescence 635/667, psychiatric disease protein project, primary screen (AID 1075); conditions: NRG1 binding, 635 nm fluorescence, higher = more signal;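 note: score combines 667 nm spot fluorescence with signal to noise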
[7] = test system: Neuregulin-1 EGF-like domain; assay: small molecules binding NRG1 EGF domain – biochemical, small-molecule microarray, 635 nm fluorescence, primary screen (AID 1081); conditions: higher = more signal;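 note: binding of the protein to compounds printed on small-molecule microarray slides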
[8] = FRG1 expression reporter modulators in myotubes – cell-based, C2C12 myotubes, firefly/Renilla luciferase, luminescence, FRG1 inhibition for FSHD, primary screen (AID 1084); conditions: FRG1 promoter luciferase, higher = more signal, called active from +8 up or from −8 down
[9] = small molecules captured by biotinylated probe aFST – biochemical, small-molecule microarray, fluorescence 635/667, stem cell growth factor project, primary screen (AID 1086); conditions: higher = more signal;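 note: score merges 667 nm fluorescence with signal-to-noise of each printed compound spot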
[10] = binders of probe aHhip on microarray, primary screen, stem cell growth factor project, biochemical, small-molecule microarray, fluorescence 635/667 (AID 1087); conditions: higher = more signal;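 note: score merges spot fluorescence at 667nm with spot signal to noise ratio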
[11] = test system: PRMT1 (protein arginine N-methyltransferase 1); assay: small molecules binding arginine methyltransferase PRMT1 – biochemical, small-molecule microarray, 635 nm fluorescence, primary screen (AID 1088); conditions: higher = more signal;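 note: binding of Prmt1 protein to compounds spotted on small-molecule microarray slides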
[12] = growth effects on S. cerevisiae YJM789 – YJM789 clinical isolate, OD600, 24 h, basal, primary screen (AID 1089); conditions: higher = more signal, called active from +8 up or from −8 down;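 note: growth of clinical yeast isolate S. cerevisiae YJM 789 seeded 1000 cells per well; test concentration not given here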
[13] = S. pombe growth modifiers, basal conditions – strain 972, OD600, 24 h, no modulator, primary screen (AID 1090);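 note: basal condition with compound alone and no growth modifier present; test concentration not given here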; conditions: S. pombe 972 growth, higher = more signal, called active from +8 up or from −8 down
[14] = budding yeast growth modifiers under rapamycin – strain BY4716, OD600, 96 h, primary screen (AID 1091); note: test concentration not given here; conditions: S. cerevisiae BY4716 + rapamycin, higher = more signal, called active from +8 up or from −8 down
[15] = target: Torsin-1A-interacting protein 2 (Homo sapiens) (UniProt Q8NFQ8); assay: small molecules binding lysate-expressed LULL1 – cell lysate, human LULL1 lysate, 635/667 nm fluorescence, primary screen (AID 1092); conditions: small-molecule microarray, hLULL1 lysate binding, 635 nm fluorescence; higher = more signal;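 note: probe is lysate of COS7 cells overexpressing human LULL1; score merges per-feature 667 nm fluorescence with signal-to-noise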
[16] = optical density change of DRC41 E. coli – strain DRC41, OD650, 24 h, E. coli filamentation project, primary screen (AID 1093);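 note: MC1000 strain lacking acrAB efflux and sulA so SOS filamentation is blocked; test concentration not given here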; conditions: E. coli DRC41 growth, higher = more signal, called active from +8 up or from −8 down
[17] = probe aLefty2 binding to arrayed compounds – biochemical, biotinylated probe, 635/667 nm fluorescence, primary screen (AID 1094); conditions: small-molecule microarray, higher = more signal;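 note: score merges spot fluorescence near 667 nm with spot signal-to-noise ratio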
[18] = test system: Noggin (protein binding on small-molecule microarray); assay: small molecules binding Noggin protein – biochemical, 635/667 nm fluorescence, primary screen (AID 1095); conditions: 635 nm fluorescence, higher = more signal;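 note: score merges 667 nm feature fluorescence with signal to noise over triplicate slides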
[19] = target: Neurogenic locus notch homolog protein 3 (Homo sapiens) (UniProt Q9UM47); assay: small molecules binding NOTCH3 protein – biochemical, 635/667 nm fluorescence, primary screen (AID 1096); conditions: small-molecule microarray, 635 nm fluorescence, higher = more signal
Chain of Neurogenic locus notch homolog protein 3 (Homo sapiens) (Q9UM47 whole entry, looked up): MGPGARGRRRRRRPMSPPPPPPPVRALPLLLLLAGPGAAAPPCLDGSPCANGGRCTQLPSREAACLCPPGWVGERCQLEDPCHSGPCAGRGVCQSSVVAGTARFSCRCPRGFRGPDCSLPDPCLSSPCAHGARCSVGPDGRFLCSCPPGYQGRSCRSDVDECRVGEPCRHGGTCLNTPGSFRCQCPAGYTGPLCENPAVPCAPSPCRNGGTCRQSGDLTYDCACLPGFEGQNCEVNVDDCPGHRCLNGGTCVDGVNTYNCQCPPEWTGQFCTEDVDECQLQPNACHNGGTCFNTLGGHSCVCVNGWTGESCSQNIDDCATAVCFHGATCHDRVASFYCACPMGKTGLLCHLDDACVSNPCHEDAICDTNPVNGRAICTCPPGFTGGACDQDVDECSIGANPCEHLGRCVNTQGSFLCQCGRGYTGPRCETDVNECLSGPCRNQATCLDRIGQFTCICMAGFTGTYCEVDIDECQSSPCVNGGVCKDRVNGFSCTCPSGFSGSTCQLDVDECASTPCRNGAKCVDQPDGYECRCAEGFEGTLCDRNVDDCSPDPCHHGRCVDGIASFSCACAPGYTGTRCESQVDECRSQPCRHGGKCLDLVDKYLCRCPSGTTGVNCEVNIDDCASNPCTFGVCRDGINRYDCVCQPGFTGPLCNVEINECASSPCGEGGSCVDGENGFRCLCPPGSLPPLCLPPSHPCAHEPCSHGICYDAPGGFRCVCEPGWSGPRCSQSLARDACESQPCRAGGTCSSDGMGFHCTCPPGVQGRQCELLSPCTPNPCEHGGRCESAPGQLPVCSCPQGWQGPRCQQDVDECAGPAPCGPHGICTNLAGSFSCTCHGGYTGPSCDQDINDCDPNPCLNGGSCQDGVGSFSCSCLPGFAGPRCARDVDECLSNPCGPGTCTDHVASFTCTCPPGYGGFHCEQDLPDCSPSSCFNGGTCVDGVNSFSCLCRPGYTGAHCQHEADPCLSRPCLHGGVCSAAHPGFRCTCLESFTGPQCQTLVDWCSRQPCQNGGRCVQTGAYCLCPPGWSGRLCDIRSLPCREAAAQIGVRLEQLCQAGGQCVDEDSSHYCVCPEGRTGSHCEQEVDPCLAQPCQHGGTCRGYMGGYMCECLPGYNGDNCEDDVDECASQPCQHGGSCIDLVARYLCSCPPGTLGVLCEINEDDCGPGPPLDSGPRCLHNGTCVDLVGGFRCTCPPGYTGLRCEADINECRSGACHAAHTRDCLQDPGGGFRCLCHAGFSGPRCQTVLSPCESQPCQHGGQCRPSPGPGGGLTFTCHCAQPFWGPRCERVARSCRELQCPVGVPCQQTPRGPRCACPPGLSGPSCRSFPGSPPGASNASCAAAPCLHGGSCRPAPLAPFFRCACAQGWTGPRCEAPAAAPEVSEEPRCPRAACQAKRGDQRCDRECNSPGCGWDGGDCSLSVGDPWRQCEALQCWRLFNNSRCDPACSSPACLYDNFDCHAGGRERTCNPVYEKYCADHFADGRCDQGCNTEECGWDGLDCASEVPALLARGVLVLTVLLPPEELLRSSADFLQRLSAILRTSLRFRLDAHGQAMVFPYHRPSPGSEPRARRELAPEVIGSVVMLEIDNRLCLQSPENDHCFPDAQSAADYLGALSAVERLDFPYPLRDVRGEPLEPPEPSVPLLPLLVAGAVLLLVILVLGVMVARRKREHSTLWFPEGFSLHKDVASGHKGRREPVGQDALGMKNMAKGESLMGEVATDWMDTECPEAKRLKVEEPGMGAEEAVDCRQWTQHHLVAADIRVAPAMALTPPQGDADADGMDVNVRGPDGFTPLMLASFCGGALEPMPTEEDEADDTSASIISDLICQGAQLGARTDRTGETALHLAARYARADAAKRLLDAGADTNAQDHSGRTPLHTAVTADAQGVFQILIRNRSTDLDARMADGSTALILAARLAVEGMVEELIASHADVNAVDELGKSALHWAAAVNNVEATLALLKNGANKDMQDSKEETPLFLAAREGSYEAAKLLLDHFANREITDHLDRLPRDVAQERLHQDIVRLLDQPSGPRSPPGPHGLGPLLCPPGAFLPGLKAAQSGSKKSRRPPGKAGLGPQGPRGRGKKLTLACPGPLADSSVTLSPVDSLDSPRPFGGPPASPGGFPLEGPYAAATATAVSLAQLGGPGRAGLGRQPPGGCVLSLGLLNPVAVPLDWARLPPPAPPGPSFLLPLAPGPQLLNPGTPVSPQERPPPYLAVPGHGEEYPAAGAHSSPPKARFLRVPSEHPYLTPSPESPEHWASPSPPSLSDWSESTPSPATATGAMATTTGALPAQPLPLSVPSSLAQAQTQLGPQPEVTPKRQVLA

[20] = probe aEGFR binding to arrayed compounds – biochemical, biotinylated probe, 635/667 nm fluorescence, primary screen (AID 1097); conditions: small-molecule microarray, higher = more signal;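 note: probe is a biotinylated anti-EGFR antibody binding compounds printed on slides; score combines fluorescence near 667 nm and signal to noise of each spot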

Structure (SMILES) | composite z-score [1] | composite z-score [2] | composite z-score [3] | composite z-score [4] | composite z-score [5] | composite z-score [6] | composite z-score [7] | z-score [8] | composite z-score [9] | composite z-score [10] | composite z-score [11] | z-score [12] | z-score [13] | z-score [14] | composite z-score [15] | z-score [16] | composite z-score [17] | composite z-score [18] | composite z-score [19] | composite z-score [20]
COC(=O)[C@@]1(Cc2ccc(OC)cc2)[C@H]2c3cc(C(=O)N(C)C)n(Cc4ccc(Cl)c(C(F)(F)F)c4)c3C[C@H]2CN1C(=O)c1ccccc1 | 1.33 | 0.218 | 0.262 | 0.473 | 1.47 | 1.39 | 1.03 | 0.282 (inactive) | 1.73 | 1.71 | 0.295 | 1.01 (inactive) | 1.38 (inactive) | 2.98 (inactive) | 3.06 | -0.397 (inactive) | 0.539 | -0.0329 | 1.02 | 0.35
O=C1O[C@H](c2ccccc2)[C@H](c2ccccc2)N2[C@H]1[C@@H](C(=O)Nc1nc3ccccc3s1)[C@]1(C(=O)Nc3ccc(C#CCCO)cc31)[C@H]2c1ccc(O)cc1 | -0.309 | 0.931 | -0.0074 | 1.01 | 0.947 | 1.2 | 1.27 | 0.912 (inactive) | 0.652 | -0.0581 | 1.55 | 0.758 (inactive) | 0.936 (inactive) | 1.14 (inactive) | 2.39 | -0.672 (inactive) | 0.0769 | 0.744 | 1.13 | 0.346
COC(=O)[C@@]1(Cc2ccccc2)[C@H]2c3cc(C(=O)N(C)C)n(CCc4ccc(O)c(OC)c4)c3C[C@H]2CN1C(=O)c1ccccc1 | 0.514 | 0.283 | 0.356 | 0.557 | 0.749 | 0.258 | 0.781 | 0.96 (inactive) | 1.34 | 2.09 | -0.26 | 0.031 (inactive) | -0.0531 (inactive) | 0.409 (inactive) | 0.47 | -0.452 (inactive) | 0.425 | 0.374 | 0.489 | 0.992
O=C1NC(=O)C2C1C=CC(C(O)CCc1ccccc1)N2Nc1ccc(Cl)cc1Cl (stereo not given) | 1.18 | 1.42 | 0.153 | 0.229 | 1.39 | 1.34 | 1.1 | 1.19 (inactive) | 1.55 | 0.011 | 0.23 | -0.455 (inactive) | -2.05 (inactive) | 0.0242 (inactive) | 2.73 | -0.748 (inactive) | 0.379 | -0.839 | -0.0822 | 0.0122
Cc1ccc(S[C@]2(C(=O)O)CC(=O)N(Cc3ccccc3Cl)[C@@H]2c2ccc(CO)cc2I)cc1 | 0.655 | 0.39 | 0.234 | 0.107 | -0.442 | -0.0683 | 1.09 | 0.11 (inactive) | 0.415 | -0.624 | 0.765 | -0.923 (inactive) | -1.71 (inactive) | 1.21 (inactive) | 0.198 | -0.852 (inactive) | -0.131 | -0.678 | -0.162 | 0.519
CC(c1ccccc1)C(O)C1C=CC2C(=O)N(c3ccccc3)C(=O)C2N1Nc1ccc([N+](=O)[O-])cc1 (stereo not given) | -0.263 | 0.031 | -0.0265 | 0.772 | 1.62 | 1.58 | 1.11 | -1.32 (inactive) | 0.745 | -0.166 | 1.07 | 0.197 (inactive) | 1.58 (inactive) | 1.78 (inactive) | 3.55 | 0.1 (inactive) | 0.0249 | 0.361 | 1.09 | -0.027
CN(C)CCCCNC(=O)[C@@H]1C[C@@H]2C(=O)N[C@@H](Cc3ccccc3)C(=O)N2[C@@H]1c1cccc(OCCO)c1 | -0.185 | 0.971 | 0.0281 | 0.645 | -0.729 | 0.382 | 0.905 | 3.35 (inactive) | 0.218 | 0.0524 | 1.55 | -5.59 (inactive) | -1.63 (inactive) | -1.09 (inactive) | 1.5 | 2.67 (inactive) | -0.125 | 1.45 | 1.06 | -0.131
C=CCC(OC(C)=O)[C@@H]1[C@@H](N(Cc2cccc3ccccc23)C(=O)Cc2ccc(OC)cc2)c2cc(OCCCO)ccc2N1C(=O)c1ccc2ccccc2n1 (stereo not given in full) | -0.192 | 0.0233 | 0.0437 | 0.11 | -0.263 | 0.836 | 0.154 | -1.76 (inactive) | 0.153 | -0.152 | 0.892 | -0.482 (inactive) | 0.787 (inactive) | -1.24 (inactive) | 1.2 | -0.558 (inactive) | -0.109 | 0.201 | 0.222 | -0.144
C=CCC(OC(C)=O)[C@@H]1[C@@H](N(Cc2ccc(-c3cccc(C(F)(F)F)c3)o2)C(=O)c2ccc(-c3ccccc3)cc2)c2cc(OCCCO)ccc2N1C(=O)c1ccc2ccccc2n1 (stereo not given in full) | -0.0375 | -0.246 | -0.0266 | 0.306 | 0.0588 | 0.0617 | -0.385 | -0.379 (inactive) | 0.77 | -0.0237 | -1.08 | 0.672 (inactive) | 0.789 (inactive) | 0.847 (inactive) | -0.244 | -0.656 (inactive) | -0.0063 | -0.0955 | 0.0478 | -0.0656
C=C(C)[C@@H]1CC=C(C(O)C2C=CC3C(=O)N(c4ccccc4)C(=O)C3N2Nc2ccccc2F)CC1 (stereo not given in full) | 0.264 | 0.0754 | 0.195 | 0.825 | 1.63 | 1.94 | 1.22 | -1.51 (inactive) | 1.84 | 0.18 | 1.57 | 1.59 (inactive) | 1.09 (inactive) | 3.06 (inactive) | 3.64 | -1.48 (inactive) | 0.0865 | 0.443 | 1.01 | 0.11
